Inconclusive results are not listed. The source made the active and inactive calls. Unless noted, calls come from the whole dose curve; as a rule, active = well fitted curve in the direction sought with a large enough effect in the repeat runs; inconclusive = weak or mixed curves; inactive = no such curve, though single readings can be large; an effect the other way counts as inactive or inconclusive.
Key:
[1] = qHTS assay to identify small molecule antagonists of the thyroid receptor (TR) signaling pathway - cell viability counter screen (AID 743064); note: nearly all actives have a fitted effect of over 50% in size
How it was run: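 Fluorescence from CellTiter-Fluor, added after 23.5 h exposure at 37 °C, reported viability of GH3.TRE-Luc cells co-treated with compound and 1 nM T3. Measured in the same wells as the luciferase TR readout.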

[2] = tested on: thyroid hormone receptor (rat, GH3 cells); experiment: qHTS assay to identify small molecule agonists of the thyroid receptor (TR) signaling pathway (AID 743066; calls by dose curve)
[3] = target: Estrogen receptor (Homo sapiens) (UniProt P03372); experiment: qHTS assay to identify small molecule antagonists of the estrogen receptor alpha (ER-alpha) signaling pathway (AID 743069; active = well fitted curve in the direction sought with a large enough effect in the signal ratio in the repeat runs, not every such curve was filed as active; the % refers to the signal ratio)
Chain of Estrogen receptor (Homo sapiens) (P03372 whole entry, looked up): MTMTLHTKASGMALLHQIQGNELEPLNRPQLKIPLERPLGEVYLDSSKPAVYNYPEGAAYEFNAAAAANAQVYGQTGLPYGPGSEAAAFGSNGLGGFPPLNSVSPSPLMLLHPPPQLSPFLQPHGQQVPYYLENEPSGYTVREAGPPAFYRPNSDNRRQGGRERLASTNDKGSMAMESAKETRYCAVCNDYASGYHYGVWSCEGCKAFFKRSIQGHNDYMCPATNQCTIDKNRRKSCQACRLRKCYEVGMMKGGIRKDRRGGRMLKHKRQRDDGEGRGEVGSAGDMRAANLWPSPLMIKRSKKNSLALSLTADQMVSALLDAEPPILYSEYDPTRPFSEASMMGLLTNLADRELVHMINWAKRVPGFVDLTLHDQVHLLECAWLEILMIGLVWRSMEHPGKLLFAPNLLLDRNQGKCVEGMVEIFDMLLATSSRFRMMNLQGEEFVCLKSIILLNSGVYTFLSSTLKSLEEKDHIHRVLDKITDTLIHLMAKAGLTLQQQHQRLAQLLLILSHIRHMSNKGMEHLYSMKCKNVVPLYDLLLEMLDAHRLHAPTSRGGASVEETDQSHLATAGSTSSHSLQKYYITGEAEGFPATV
How it was run: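 ER-alpha-UAS-bla GripTite HEK293 line; 2% charcoal-stripped FBS overnight; plated, 4 hr 37C/5% CO2; cpd in DMSO + 17beta-estradiol, 18 hr 37C; LiveBLAzer B/G FRET substrate 2 hr RT; fluorescence intensity.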

[4] = qHTS assay to identify small molecule antagonists of the estrogen receptor alpha (ER-alpha) signaling pathway - cell viability counter screen (AID 743074; calls by dose curve;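 note: HEK293 cells carrying ER-alpha-UAS-bla reporter stimulated with 17beta-estradiol; nearly all actives have a fitted effect of over 45% in size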)
[5] = target: Estrogen receptor (Homo sapiens) (UniProt P03372); experiment: qHTS assay to identify small molecule agonists of the estrogen receptor alpha (ER-alpha) signaling pathway (AID 743075; calls by dose curve;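 note: HEK293 GripTite cells with ER-alpha and UAS-driven beta-lactamase reporter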)
[6] = target: Estrogen receptor (Homo sapiens) (UniProt P03372); experiment: qHTS assay to identify small molecule agonists of the estrogen receptor alpha (ER-alpha) signaling pathway using the BG1 cell line (AID 743079); note: nearly all actives have a fitted effect of over 20% in size
[7] = qHTS assay to identify small molecule antagonists of the estrogen receptor alpha (ER-alpha) signaling pathway using the BG1 cell line (AID 743080; calls by dose curve;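 note: BG1 cells stimulated with 17beta-estradiol alongside compound; nearly all actives have a fitted effect of over 25% in size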; note: potency is the fitted concentration of half-maximal effect)
How it was run: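 BG1-Luc-4E2 cells (endogenous full-length ER-alpha, stable 4×ERE-luciferase) were starved 5 days in phenol-red-free medium with 10% charcoal-stripped FBS, plated 24 h, then given compound plus 17beta-estradiol for 21.5 h at 37 C; ONE-Glo luminescence read after 30 min.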

[8] = qHTS assay to identify small molecule antagonists of the estrogen receptor alpha (ER-alpha) signaling pathway using the BG1 cell line - cell viability counter screen (AID 743081);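 note: compound given together with 17beta-estradiol as the ER stimulus; series mostly up to about 70 µM; nearly all actives have a fitted effect of over 45% in size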
Aromatase (Homo sapiens) = Aromatase (Homo sapiens) (UniProt P11511); experiment: qHTS assay to identify aromatase inhibitors (AID 743083); note: series mostly up to about 70 µM; nearly all actives have a fitted effect of over 55% in size
Chain of Aromatase (Homo sapiens) (P11511 whole entry, looked up): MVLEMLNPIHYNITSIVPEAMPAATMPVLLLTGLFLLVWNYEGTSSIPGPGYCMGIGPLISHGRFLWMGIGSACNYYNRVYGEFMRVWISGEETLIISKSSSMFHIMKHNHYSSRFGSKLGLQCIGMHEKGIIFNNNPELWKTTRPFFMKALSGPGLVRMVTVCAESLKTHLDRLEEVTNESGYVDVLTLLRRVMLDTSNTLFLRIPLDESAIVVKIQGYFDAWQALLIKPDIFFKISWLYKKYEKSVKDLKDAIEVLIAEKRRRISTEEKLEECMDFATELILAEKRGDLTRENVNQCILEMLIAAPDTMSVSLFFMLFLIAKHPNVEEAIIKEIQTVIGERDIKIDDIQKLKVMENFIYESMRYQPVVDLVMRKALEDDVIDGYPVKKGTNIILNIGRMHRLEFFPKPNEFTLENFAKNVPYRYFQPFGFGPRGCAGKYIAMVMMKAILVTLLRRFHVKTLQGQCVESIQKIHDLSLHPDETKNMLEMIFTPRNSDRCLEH

[9] = qHTS assay to identify small molecule antagonists of the thyroid receptor (TR) signaling pathway (AID 743065); note: series mostly up to about 70 µM; nearly all actives have a fitted effect of over 55% in size
How it was run: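 Antagonism measured as loss of luciferase signal in GH3 cells stably carrying a TRE-luciferase reporter, co-treated with compound and T3 (1 nM final) for 23.5 h at 37 C. Viability was read in the same well by CellTiter-Fluor.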

Measured: Potency

CCCCCCCCCCCCSC#N
not listed: [9]
inactive: all other assays above

CCN(CCCCOC(=O)c1ccc(OC)c(OC)c1)C(C)Cc1ccc(OC)cc1 (stereo not drawn)
not listed: [9]
inactive: all other assays above

NCCOCCOCCN
inactive: [1] | [2] | [4] | [8] | Aromatase (Homo sapiens)

COC(=O)c1cc(Cl)ccc1[N+](=O)[O-]
not listed: [2]
inactive: all other assays above

O=C(O)COCC(=O)O
inactive: [1] | [9] | [2] | [8] | Aromatase (Homo sapiens)

CC(=O)CC/C=C(\C)CC/C=C(\C)CC/C=C(\C)CCC=C(C)C
inactive: [1] | [2] | [4] | [8] | Aromatase (Homo sapiens)

Clc1cccc(C(c2ccc3nc[nH]c3c2)n2ccnc2)c1 (stereo not drawn)
active: [7] 11.9 µM
inactive: [1] | [2] | [3] | [5] | [8]
